Nrf2 activator: qHTS of Nrf2 Activators; AREc32 ARE-luciferase reporter (MCF7-derived line), luminescence, 24 h; Potency, µM (top dose mostly 46.1 µM), inactives show top-dose activation, usual class: activators; hit rate 0.31% among 410,000; AID 624171, 2012; note: potency is the fitted concentration of half-maximal effect; % of control where 0% means no effect; nearly all actives have a fitted effect of over 65% in size
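For detection, Steady-Glo was added and plates sat 30 min at RT; before that, AREc32_Fluc cells grown overnight in OPTI-MEM/5% FBS had been treated with 23 nL compound for 24 hr at 37 deg C.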
miR-21 act: qHTS Assay for Modulators of miRNAs and/orActivators of miR-21 | HeLa miR-21 FLuc reporter, luciferase, 48 h | Potency, µM (highest dose often 38.3 µM), without a hit: at the top dose activity change, positive = activation, usual class: activators | 340,000 tested, under 10 active | AID 2288, 2010;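 note: % of control where 0% means no effect; miR-21 action dims this reporter so a rising signal means less miR-21 action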
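HeLa cells endogenously expressing miR-21, stably carrying CMV-driven firefly luciferase with a downstream miR-21 binding site, 2000 cells/well. Titrations up to approximately 40 uM, 48 hours; luciferase luminescence read.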
TCR act: Activators of T cell receptors: qHTS campaign; primary human leukocytes, anti-CD3, IL-2 HTRF, 48 h; Potency, µM (doses to about 9.22 µM), for the others: top-dose activation of IL-2 secretion, usual class: activators; 330,000 tested, under 10 active; AID 504894, 2011; note: % of control where 0% means no effect
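Primary human leukocytes were stimulated with a-CD3 beads plus compounds for 48 hr without co-stimulation; secreted IL-2 was quantified by HTRF using a-IL-2-K (europium cryptate) and a-IL-2-d2, excited at 320nm with acceptor emission read at 665nm.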
A549 viability: Nrf2 qHTS screen for inhibitors: counterscreen for cytotoxicity; A549 ARE-Fluc cells, CellTiter-Fluor viability, 18-24 h; Potency, µM (series often up to 46 µM), without a hit: at the highest dose activity change, negative = cytotoxicity, most hits filed as inhibitors; hit rate 0.16% among 390,000; note: potency is the fitted concentration of half-maximal effect; % is set by controls: 0 for no effect and ±100 for the full control effect
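A549 ARE_Fluc cells in 5% FBS OPTI-MEM were exposed to compounds in concentration-response for 18-24 h at 37 deg C. Viability was read by CellTiter-Fluor fluorescence (Ex 405/Em 525) after 30 min, before the luciferase read.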
ClpP mod: qHTS Assay for Activators of ClpP | purified B. subtilis ClpP, FRET peptide cleavage, 20 min | Potency, µM (highest dose often 57.5 µM), for the others: top-dose activity change, negative = active | AID 651965, 2013 | ATP-dependent Clp protease proteolytic subunit (Bacillus subtilis (strain 168)), P80244 | hit rate 1.9% among 340,000; active = well fitted falling curve with a large enough effect; inconclusive = small, poorly fitted or top-dose-only effect; inactive = no such curve, though single readings can be large or run the other way; note: potency is the fitted concentration of half-maximal effect; the source files actives as falling curves though it sought activators and does not explain the sign; nearly all actives have a fitted effect of over 65% in size
Target sequence (P80244 whole entry, looked up): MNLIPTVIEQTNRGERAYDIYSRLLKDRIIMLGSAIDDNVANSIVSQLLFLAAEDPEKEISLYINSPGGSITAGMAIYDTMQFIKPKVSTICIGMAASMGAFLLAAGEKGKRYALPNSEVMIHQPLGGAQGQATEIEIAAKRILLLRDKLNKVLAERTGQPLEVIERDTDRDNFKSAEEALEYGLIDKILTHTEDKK
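Purified B. subtilis ClpP, 10 microg/mL final in Tris/HCl pH8 with KCl, BSA, glycerol and Tween-20, cleaved an Abz/nitrotyrosine-quenched decapeptide. Fluorescence (ex 320, em 430) was read at 0 and 20 min at room temperature. Delta was normalized to 5.8 microM ADEP and DMSO/no-enzyme controls.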
Nrf2 inh: Nrf2 qHTS screen for inhibitors. Potency, µM (series often up to 46 µM), inactives show top-dose activity change, negative = inhibition, most hits filed as inhibitors. hit rate 2.1% among 360,000. A549 ARE-Fluc reporter, luciferase luminescence, 18-24 h; note: potency is the fitted concentration of half-maximal effect; % is set by controls: 0 for no effect and ±100 for the full control effect; nearly all actives have a fitted effect of over 60% in size
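Concentration-response testing used A549 ARE_Fluc cells at 5000 cells/well. Following an 18-24 h compound incubation, viability was read by fluorescence (Ex 405/Em 525) and luciferase output by luminescence.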
An asterisk follows results filed as active; ? = inconclusive; . = no result given; ! = a repeat was not active; [ ] = remark or other dose. A selection: hits, their analogues and other compounds. The true share with any hit is near 3.7%. Unless noted, calls come from the whole dose curve; as a rule, active = well fitted curve in the direction sought with a large enough effect; inconclusive = small, poorly fitted or top-dose-only effect, or another doubt; inactive = no such curve, though single readings can be large; an effect the other way counts as inactive or inconclusive.

SMILES	Nrf2 activator	miR-21 act	TCR act	A549 viability	ClpP mod	Nrf2 inh
CCOc1ccc(CN2CCN(Cc3ccc4c(c3)c3ccccc3n4CC)CC2)cc1	-2%	18%	.	-21%	20µM*	?
CCOC(=O)c1cc2c(=O)n3cccc(C)c3nc2n(CCCOC)c1=NC(=O)c1cccnc1	0%	-4%	0%	-6%	16µM*	24%
Cc1cc2c(s1)c1cnn(Cc3ccccc3Br)c(=O)c1n2C	.	.	.	-11%	.	5%
CCOc1cc(-c2nnc(-c3ccco3)o2)cc(OCC)c1OCC	2%	-3%	.	5%	22µM*	.
CCc1ccc(NC(=O)CCc2c(C)nn(-c3ccc(N4CCCC4)nn3)c2C)cc1	6%	-25%	.	-1%	-4%	19%
Cc1ccc(C)c(NC(=O)CSc2nnc(-c3n[nH]c4ccccc34)o2)c1	0%	11%	1%[46.1 µM]	2%	-13%	-6%
Cc1cccc(NC(=O)Cn2cc(C(=O)c3ccco3)c3ccccc32)c1C	4%	26%	.	-22%	-22%	21µM*
OCCN(Cc1ccccc1)Cc1ncccc1O	4%	.	-6%	-7%	.	3%
Cc1ccc(-n2c(SCC(=O)Nc3cccc(Cl)c3)nc3n[nH]c(C)c3c2=N)cc1	0%	15%	.	-17%	4%	.
O=C(NCCc1csc(-c2ccc(C(F)(F)F)cc2)n1)c1ccccc1Cl	4%	4%	.	0%	-18%	.
CCOC(=O)Cc1csc(NC(=O)CSc2ncnc3c2cnn3-c2ccccc2Cl)n1	13%	3%	-1%	-7%	-1%	21µM*
O=C(c1ccc(S(=O)(=O)Cc2cc(F)ccc2F)c([N+](=O)[O-])c1)N1CCOCC1	13µM*	.	.	.	1%	.
Cc1cccc(C)c1OCC(=O)N(Cc1ccccc1F)C1CCS(=O)(=O)C1 (stereo unspecified)	0%	-1%	.	10%	-1%	1%
Cc1ccc(N2C=Nc3ccc(C)c4nc(C)cc2c34)cc1	0%	-3%	-8%	0%	22µM*	.
O=C(Nc1ccn(-c2ccccc2)n1)c1ccc(Cl)cc1	4%	-20%	-12%	5%	-4%	-4%
Cc1ccc(C)c(CN2CCCN(CC(=O)Nc3ccc(C)c(C)c3)S2(=O)=O)c1	0%	13%	.	-11%	0%	-17%
COc1ccc(OC)c(/C=C/C(=O)N(C)CC(=O)Nc2ccc(N3CCOCC3)cc2)c1	0%	.	-1%	0%	28µM*	-4%
Cc1ccc(C(=O)N/N=C\c2ccc(Br)o2)o1	6%	-14%	-1%	6%	-13%	-11%
Cn1c(=O)n(C)c2cc([N+](=O)[O-])c(N3CCN(C(=O)c4ccc(F)cc4)CC3)cc21	4%	-3%	0%	-22%	1%	18µM*
CCCCCC(=O)N1CCN(CCN=CC2=C(O)CC(c3cccs3)CC2=O)CC1 (stereo unspecified)	0%	-7%	0%	-1%	32µM*!	4%
CC1CC(C)CN(c2oc(-c3ccccc3Cl)nc2C#N)C1 (stereo unspecified)	-1%	-5%	2%	10%	11µM*	?
COc1cccc(C(=O)Nc2nc3nc(C)c(Cc4ccccc4)c(=O)n3[nH]2)c1	0%	-1%	.	4%	0%	4%
Cn1c(CN2CCCC2)nc2cc(NC(=O)c3ccc(Cl)cc3)ccc21	4%	-4%	.	-10%	-2%	?
CC(C)(C)C(=O)n1nc(-c2ccccc2)oc1=O	-1%	-6%	1%[46.1 µM]	4%	32µM*	4%
CCOC(=O)Nc1nnc(-c2ccc(OC)cc2)s1	0%	-44%	0%	-4%	13µM*	30%

Screening results: PubChem, National Center for Advancing Translational Sciences (NCATS)
